Screens deposited in PubChem BioAssay by National Center for Advancing Translational Sciences (NCATS).
RXFP1 antag: qHTS Assay for Antagonists of the Relaxin Receptor RXFP1; HEK293-RXFP1, relaxin-stimulated cAMP HTRF, 30 min; stronger effect = lower value; activity change, negative = inhibition, % at 57.5 µM; 350,000 tested, 0.59% active;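 active = activity change of -60% or lower, but not beyond a set lower limit; inconclusive = change between -60% and -40%, or beyond the set limit; inactive = change above -40%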; note: % is set by controls: 0 for no effect and ±100 for the full control effect
Target sequence (Q9HBX9 whole entry, looked up): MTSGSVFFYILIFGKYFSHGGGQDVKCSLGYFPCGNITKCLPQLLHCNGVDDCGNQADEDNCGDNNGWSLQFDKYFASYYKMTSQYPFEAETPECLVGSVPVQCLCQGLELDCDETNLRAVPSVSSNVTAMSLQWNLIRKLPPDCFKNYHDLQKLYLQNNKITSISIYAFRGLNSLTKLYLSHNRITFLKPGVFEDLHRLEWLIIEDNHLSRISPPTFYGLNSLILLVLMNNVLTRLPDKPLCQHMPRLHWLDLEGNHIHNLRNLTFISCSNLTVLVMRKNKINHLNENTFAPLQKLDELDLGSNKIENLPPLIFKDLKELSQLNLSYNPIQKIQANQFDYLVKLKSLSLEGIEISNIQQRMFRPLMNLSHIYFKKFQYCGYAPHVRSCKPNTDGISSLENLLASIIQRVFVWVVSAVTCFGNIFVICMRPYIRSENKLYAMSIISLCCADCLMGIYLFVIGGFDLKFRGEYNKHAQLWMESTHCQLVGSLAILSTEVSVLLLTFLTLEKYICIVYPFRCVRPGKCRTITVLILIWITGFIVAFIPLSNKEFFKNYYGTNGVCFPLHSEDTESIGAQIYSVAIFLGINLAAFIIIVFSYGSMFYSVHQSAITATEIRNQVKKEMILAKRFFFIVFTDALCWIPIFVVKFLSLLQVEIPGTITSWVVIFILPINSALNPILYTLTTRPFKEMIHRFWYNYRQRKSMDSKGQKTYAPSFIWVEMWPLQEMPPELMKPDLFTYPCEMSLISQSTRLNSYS
RXFP1 ag: qHTS Assay for Agonists of the Relaxin Receptor RXFP1 | 370,000 tested, 0.3% active | HEK293T-RXFP1 cAMP TR-FRET, 30 min; response scale: percent of porcine relaxin response, buffer zero | Relaxin receptor 1 (Homo sapiens), Q9HBX9 | Potency, µM (titrated, usually from 57.5 µM), inactives show top-dose activation, hits mostly activators; note: potency is the fitted concentration of half-maximal effect; % is set by controls: 0 for no effect and ±100 for the full control effect; nearly all actives have a fitted effect of over 60% in size
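HEK293 cells stably expressing RXFP1, treated 30 min at 37C with compounds plus PDE4 inhibitor Ro 20174; cAMP measured by HTRF TR-FRET. Normalized to buffer and 29 nM porcine relaxin; EC50 by Hill fit.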
GLP1R cytotox: qHTS of GLP-1 Receptor Inverse Agonists: Cytotox Screen | HEK293 cAMP-luciferase reporter cells, luminescence, 24 h | Potency, µM (highest dose often 38.3 µM), for the others: at the top dose activity change, negative = inhibition, usual class: inhibitors | 410,000 tested, 0.13% active | AID 624418, 2012;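 note: loss of luciferase light is scored as toxicity; potency is the fitted concentration of half-maximal effect; % is set by controls: 0 for no effect and ±100 for the full control effect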
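MLSMR compounds, 24 hr on cells at 37 deg C/5% CO2; luminescence after luciferase reagent (12 min RT). Inhibition counted as the undesired cytotoxic outcome.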
PTHR1 agonist: qHTS for PTHR1 Agonists: Primary Screen; Parathyroid hormone/parathyroid hormone-related peptide receptor (Homo sapiens), Q03431; HEK293 GP2 PTHR1 cells, GloSensor cAMP luminescence, 1 h; Potency, µM (doses to about 115 µM), inactives show at the highest dose activation, hits mostly activators; 410,000 tested, 0.075% active; AID 743266, 2014; note: potency is the fitted concentration of half-maximal effect; nearly all actives have a fitted effect of over 55% in size
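HEK-293-derived GP2 cells expressing PTHR1 and a GloSensor cAMP reporter, 3,000/well, plated overnight, given luciferin plus IBMX (each 0.5 mM as added) for 1 h at 37 °C, then compound for 1 h at 37 °C. Luminescence was read after 15 min at room temperature.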
NPSR antag: qHTS Assay for Antagonists of the Neuropeptide S Receptor: cAMP Signal Transduction; Q6W5P4; CHO-NPSR cells, cAMP TR-FRET, antagonist mode; Potency, µM (top dose mostly 38.3 µM), for the others: at the highest dose activity change, negative = inhibition, most hits filed as inhibitors; 220,000 tested, 1% active; note: potency is the fitted concentration of half-maximal effect; % is set by controls: 0 for no effect and ±100 for the full control effect; nearly all actives have a fitted effect of over 50% in size
TSHR antagonist: Antagonists of the Thyroid Stimulating Hormone Receptor: HTS campaign; TSHR-expressing cells, TSH-stimulated cAMP HTRF, 2 h; stronger effect = lower value; activity change, negative = inhibition, % at 11.5 µM; 330,000 tested, 0.2% active; AID 504810, 2011;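 active = activity change below a set negative limit, meaning inhibition stronger than a set level, cut at about -70% in these data; inconclusive = activity change between two set negative limits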; note: % is set by controls: 0 for no effect and ±100 for the full control effect
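Read-out is FRET at 665 nm (cryptate excitation 337 nm) from a cryptate-tagged anti-cAMP antibody, competed by cell cAMP against cAMP-d2. Compounds are tested on freshly harvested TSHR cells challenged with 4nM TSH (EC80) for 2 hours at 37 deg C.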
* = called active by the depositor; i = inactive; ? = inconclusive; · = not tested or not shown; ! = repeats disagree; [ ] = another dose, or the depositor's remark. This is one part of a sample in which hits are shown more often than they occur. Unless noted, calls come from the whole dose curve; as a rule, active = well fitted curve in the direction sought with a large enough effect; inconclusive = small, poorly fitted or top-dose-only effect, or another doubt; inactive = no such curve, though single readings can be large; an effect the other way counts as inactive or inconclusive.

SMILES	RXFP1 antag	RXFP1 ag	GLP1R cytotox	PTHR1 agonist	NPSR antag	TSHR antagonist
O=S(=O)(/C(=C/c1ccc(C(F)(F)F)cc1)c1nc2ccccc2[nH]1)c1ccccc1	-27.3	-1.9%	7.94µM*	-7.6%	6.31µM*	-34.4
Cc1cccc(N2CCN(C(=O)C3CCN(c4nnc(-n5cccc5)s4)CC3)CC2C)c1 (stereo not drawn)	-67.5*	5.7%	-5.3%	-44.8%	-3.1%	-14.6
Cc1nn(CCCC(=O)NCc2ccc(F)cc2)c(=O)c2nccn12	0.0	28.2µM*	4.1%	-7.3%	·	16.9
Cc1ccc(C(=O)Nc2cccnc2)cc1Cl	-16.0	-2.8%	12.9%	18.4%	·	1.3
NS(=O)(=O)c1ccc(OC(=O)CNC(=O)OCc2ccccc2)cc1	-7.1	·	-6.2%	-33.2%	·	·
S=C1NC[C@H](CC2CCCCC2)N1CC1CCCCC1	·	0.5%	5.62µM*	-65.0%	52.7%	-3.8
CCOC(=O)C1=C(c2ccccc2)O/C(=C(/C#N)C(F)(F)F)S1	·	9.1%	·	·	7.94µM*	-9.7
Nc1ccn(C2CO[C@H](CO)O2)c(=O)n1 (stereo partly drawn)	14.0	·	·	·	·	·
CCSc1nsc(NC(=O)Nc2ccccc2F)n1	-28.1	0.1%	8.0%	-37.2%	·	-20.0
O=C(OCn1ncc(Cl)c(Cl)c1=O)c1ccccc1Cl	-17.4	6.4%	?	-37.0%	5.01µM*	?
COc1cccc(NC(=O)CSc2nc3ccc(NC(=O)c4ccco4)cc3s2)c1	·	6.1%	-9.1%	-9.6%	·	·
Cc1nc2n(c(=O)c1CCN1CCC(c3noc4cc(F)ccc34)CC1)CCC[C@H]2O	-9.1	·	·	·	·	·
Cc1c(CNC2CCCCC2)c(C(=O)O)c(C)n1Cc1ccccc1F	-4.2	-0.2%	11.2%	i	·	·
Cc1ccccc1-c1cn(-c2ccccc2)c(=S)[nH]1	-17.1	7.1%	9.4%	-7.6%	·	-6.2
O=C(NN1C(=O)/C(=C/c2ccc(O)c([N+](=O)[O-])c2)SC1=S)c1ccccc1Cl	?	1.7%	?	-35.5%	6.31µM*	-32.2
COc1cc(OC)cc(C(=O)NNC(=O)c2ccccn2)c1	-93.6*	0.3%	?	?	8.9%	-7.6
Cc1ccc(C)c(NS(=O)(=O)c2ccc3c(c2)CCCN3C(=O)C2CCC2)c1	-63.4*	-0.2%	-14.5%	-28.5%	·	·
COC(=O)c1ccc2c(c1)C(C)(C)C(/C=C/c1ccc(OC)c(OC)c1OC)=[N+]2C	?	1.4%	?	-4.8%[57.5 µM]	10µM*	-22.8
CCCCc1ccc(NC(=S)N2CCN(c3ccccn3)CC2)cc1	-68.7*	0.1%	-6.5%	-22.5%	·	-6.8
Oc1c(C(c2ccc(Cl)cc2Cl)N2CCN(c3ccccc3)CC2)sc2nc(-c3ccco3)nn12 (stereo not drawn)	-16.9	-0.7%	0.0%	i	·	·
O=C(NCC12CC3CC(CC(C3)C1)C2)c1cc2nc(-c3ccc(Cl)cc3)cc(C(F)(F)F)n2n1	·	-1.2%	-4.4%	i	·	·
COc1ccc(/C=C/C(=O)Nc2sc3c(c2C(N)=O)CCC(C)C3)cc1OC (stereo not drawn)	·	-0.9%	-1.3%	i	·	·
CCc1ccc2nc3sc(C(=O)O)cc3cc2c1	?	3.4%	-5.0%	-18.8%	14.0%	10.0
CCOc1cccc(C2c3c(-c4cc(C)ccc4O)n[nH]c3C(=O)N2Cc2ccco2)c1 (stereo not drawn)	-75.9*	2.5%	-20.1%	-27.5%	·	·
COc1cc2c3c(c1)c(N=NC(N)=S)c(O)n3C(C)(C)C=C2C	-15.1	0.0%	0.891µM*	-9.5%	2.2%[7.67 µM]	-5.6
SMILES	RXFP1 antag	RXFP1 ag	GLP1R cytotox	PTHR1 agonist	NPSR antag	TSHR antagonist
O=C(/C=C/c1ccc2c(c1)OCO2)Nc1nc(-c2ccccc2)cs1	-26.7	0.3%	22.9%	-14.8%[57.5 µM]	-10.0%[46.1 µM]	-79.3*
C=C(C(=O)c1ccccc1)C(NC(C)(C)C)c1ccccc1 (stereo not drawn)	-39.0	·	5.01µM*	-38.9%	·	·
O=[N+]([O-])c1ccc(NN=Cc2cccc3ccccc23)cc1	0.9	·	28.8%	-1.2%	·	·
Oc1ccccc1Nc1nc(NCc2ccccc2)c2ccccc2n1	-79.0*	0.6%	?	-32.5%	?	-16.4
Cc1ccc(-c2cn(-c3ccccc3)c(=S)[nH]2)cc1C	-76.6*	-1.4%	3.4%	-18.8%	·	16.0
COc1ccc(SCCN2CC[C@@H](C(C)(C)C)CCC2=O)cc1	·	0.3%	?	-30.7%	·	11.3
Cc1ccccc1-c1n[nH]c(=S)o1	8.8	15.8µM*	-7.4%	i	?	71.2
CCc1cc(CNC(=O)CC2C(=O)NCCN2Cc2ccc(-c3ccccc3)cc2)on1 (stereo not drawn)	-12.1	1.4%	8.0%	-2.2%	·	-113.1*
COc1cccc(CN2CCN(c3cccc(C(F)(F)F)c3)CC2)c1OC	-18.0	-1.1%	2.4%	-23.0%	0.4%[46.1 µM]	-6.7
O=C(CS)Nc1ccc2ccccc2c1	-101.9*	1.8%	-12.9%	-18.4%	-18.4%[7.67 µM]	-30.4
Cc1ccc(CSC2=NC(C)(C)Nc3ccccc32)c(C)c1	-2.3	0.0%	0.0%	i	·	·
COc1cccc(F)c1C(C[N+](=O)[O-])c1c(N)n(C)c(=O)n(C)c1=O (stereo not drawn)	-37.5	0.0%	?	-12.2%	6.31µM*	-12.6
O=C(Nc1ccccc1-c1nc2ccccc2s1)c1ccc(F)cc1	-6.3	17.9%	-15.6%	i	·	·
COc1ccc(C(NC(=O)C2CCN(C/C=C/c3ccc(OC(C)=O)c(OC)c3)CC2)c2ccccn2)cc1 (stereo not drawn)	·	·	-19.4%	-5.8%	·	·
CN1C[C@H]2c3ccccc3Oc3ccc(Cl)cc3[C@@H]2C1	-16.1	·	·	·	·	·
CCOc1cc(/C=C2/NC(=O)N(CC(=O)Nc3cccc(C)c3)C2=O)ccc1OCC(N)=O	-8.1	0.1%	11.1%[7.66 µM]	i	1.8%	-12.8
Oc1ccc(/C=N/NC(=S)NC2CC3CCC2C3)cc1 (stereo not drawn)	-25.0	-0.9%	?	i	?	-1.6
CCC(=O)OCCCNc1nc(-c2ccc(Cl)cc2)nc2ccccc12	·	4.7%	14.2%	15.5%	·	·
COc1ccccc1N(C(C)=O)C1=C(Cl)C(=O)c2ccccc2C1=O	-86.6*	·	9.9%	-40.9%	·	·
CCC(=O)Nc1nc(CC(=O)Nc2ccccc2OC)cs1	-0.8	-0.6%	1.3%	i	-9.1%[46.1 µM]	12.3
